# Data from PubChem BioAssay (Tox21).
# Values joined by “and” are separate entries in the source; they are usually repeats but may differ in a detail not shown here. Equal values may be shown once. Active and inactive are the calls of the source. Where a call stands in place of a potency, no number is given. Unless noted, calls come from the whole dose curve; as a rule, active = well fitted curve in the direction sought with a large enough effect in the repeat runs; inconclusive = weak or mixed curves; inactive = no such curve, though single readings can be large; an effect the other way counts as inactive or inconclusive.
# Columns and labels:
# [1] = qHTS assay to identify small molecule antagonists of the thyroid receptor (TR) signaling pathway - cell viability counter screen (AID 743064); note: nearly all actives have a fitted effect of over 50% in size; note: potency is the fitted concentration of half-maximal effect
# In short: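 Viability of T3-stimulated (1 nM final) GH3.TRE-Luc cells is measured by CellTiter-Fluor fluorescence after 23.5 h compound exposure at 37 °C plus 30 min reagent incubation.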
# [2] = qHTS assay to identify small molecule antagonists of the thyroid receptor (TR) signaling pathway (AID 743065); note: nearly all actives have a fitted effect of over 55% in size; note: potency is the fitted concentration of half-maximal effect
# In short: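 GH3.TRE-Luc rat pituitary cells (two TREs driving luciferase) were dosed with compound, then stimulated with 1 nM T3 (final) for 23.5 h at 37 C. ONE-Glo luminescence was the read-out, with CellTiter-Fluor fluorescence as the cytotoxicity counter-screen.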
# [3] = test system: thyroid hormone receptor (rat, GH3 cells); experiment: qHTS assay to identify small molecule agonists of the thyroid receptor (TR) signaling pathway (AID 743066; calls by dose curve)
# [4] = qHTS assay to identify small molecule antagonists of the estrogen receptor alpha (ER-alpha) signaling pathway - cell viability counter screen (AID 743074; calls by dose curve;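 note: HEK293 cells carrying ER-alpha-UAS-bla reporter stimulated with 17beta-estradiol; nearly all actives have a fitted effect of over 45% in size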; note: potency is the fitted concentration of half-maximal effect)
# [5] = qHTS assay to identify small molecule antagonists of the estrogen receptor alpha (ER-alpha) signaling pathway using the BG1 cell line - cell viability counter screen (AID 743081);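 note: compound given together with 17beta-estradiol as the ER stimulus; nearly all actives have a fitted effect of over 45% in size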; note: potency is the fitted concentration of half-maximal effect
# [6] = biological target: Aromatase (Homo sapiens) (UniProt P11511); experiment: qHTS assay to identify aromatase inhibitors (AID 743083); note: nearly all actives have a fitted effect of over 55% in size; note: potency is the fitted concentration of half-maximal effect
# [7] = qHTS assay to identify aromatase inhibitors - cell viability counter screen (AID 743084);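 note: cells stimulated with testosterone during compound exposure; nearly all actives have a fitted effect of over 55% in size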; note: potency is the fitted concentration of half-maximal effect
# [8] = biological target: Aryl hydrocarbon receptor (Homo sapiens) (UniProt P35869); experiment: qHTS assay to identify small molecule that activate the aryl hydrocarbon receptor (AhR) signaling pathway (AID 743085); note: nearly all actives have a fitted effect of over 15% in size; note: potency is the fitted concentration of half-maximal effect;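 for activation: HG2L7.5c1 human HepG2 liver cells with stably integrated DRE-driven firefly reporter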
# In short: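 A multiplexed format paired cell viability (CellTiter-Fluor fluorescence) with AhR-dependent luciferase output (ONE-Glo luminescence) in the same wells of HepG2 DRE-luc cells after 24 h compound exposure at 37C.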
# [9] = qHTS assay to identify small molecule that activate the aryl hydrocarbon receptor (AhR) signaling pathway - cell viability counter screen (AID 743086); note: nearly all actives have a fitted effect of over 45% in size; note: potency is the fitted concentration of half-maximal effect
# In short: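 HepG2-AhR-luc (HG2L7.5c1) cells, 4000/well, treated 24 h at 37 C with compound; viability measured as CellTiter-Fluor fluorescence after 30 min in the same wells as the luciferase read.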
# [10] = qHTS assay to identify small molecule antagonists of the peroxisome proliferator-activated receptor gamma (PPARg) signaling pathway - cell viability counter screen (AID 743194); note: nearly all actives have a fitted effect of over 55% in size; note: potency is the fitted concentration of half-maximal effect
# In short: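 Cytotoxicity counter screen in PPARg-bla HEK293H cells, same wells as reporter assay. Compounds plus 50 nM rosiglitazone (final) for 17 h at 37 C, then viability read by CellTiter-Glo luminescence.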
# [11] = biological target: Peroxisome proliferator-activated receptor gamma (Homo sapiens) (UniProt P37231); experiment: qHTS assay to identify small molecule agonists of the peroxisome proliferator-activated receptor gamma (PPARg) signaling pathway (AID 743094; active = well fitted activation curve with a large enough effect in the signal ratio in the repeat runs, not every such curve was filed as active; inconclusive = weak or mixed curves, or effect the other way; inactive = no such curve, though single readings can be large or run the other way; the % refers to the signal ratio)
# In short: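 HEK293H PPARg-bla cells, 5 h settle at 37C/5% CO2; compound (DMSO) 17 h, 37C; B/G FRET substrate 1 h RT; fluorescence intensity read-out. qHTS format.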
# [12] = biological target: Peroxisome proliferator-activated receptor gamma (Homo sapiens) (UniProt P37231); experiment: qHTS assay to identify small molecule antagonists of the peroxisome proliferator-activated receptor gamma (PPARg) signaling pathway (AID 743191; calls by dose curve; note: nearly all actives have a fitted effect of over 30% in size)
# In short: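 GeneBLAzer PPARg UAS-bla HEK293H cells, 5 h post-plating, exposed to compounds 17 h at 37C. LiveBLAzer B/G FRET substrate added for 1 h at room temperature; beta-lactamase reporter read by fluorescence intensity.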
# [13] = qHTS assay for small molecule agonists of the antioxidant response element (ARE) signaling pathway (AID 743202; active = well fitted activation curve with a large enough effect in the signal ratio in the repeat runs, not every such curve was filed as active; inconclusive = weak or mixed curves, or effect the other way; inactive = no such curve, though single readings can be large or run the other way; the % refers to the signal ratio; note: potency is the fitted concentration of half-maximal effect)
# In short: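 HepG2 ARE-bla reporter line, 2,000 cells/well; 5 h preincubation 37 C/5% CO2; compound (DMSO) 16 h 37 C; B/G FRET substrate 2 h RT; fluorescence intensity.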
# [14] = qHTS assay for small molecule agonists of the antioxidant response element (ARE) signaling pathway - cell viability counter screen (AID 743203; calls by dose curve; note: nearly all actives have a fitted effect of over 55% in size; note: potency is the fitted concentration of half-maximal effect)
# In short: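 Luminescence read-out (CellTiter-Glo, 30 min at room temperature) measured cell viability in the same wells as the ARE beta-lactamase reporter. HepG2 ARE-bla cells were treated with compounds for 16 hrs at 37C/5% CO2.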
# [15] = qHTS assay for small molecule activators of the heat shock response signaling pathway - cell viability counter screen (AID 743209); note: nearly all actives have a fitted effect of over 50% in size; note: potency is the fitted concentration of half-maximal effect
# In short: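 HSE-bla HeLa; 1500 cells/well; overnight 37 C, 5% CO2; compound 5 h 37 C; LiveBLAzer B/G substrate 2.5 h RT; CellTiter-Glo 30 min RT; luminescence.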
# [16] = qHTS assay for small molecule activators of the heat shock response signaling pathway (AID 743210; active = well fitted activation curve with a large enough effect in the signal ratio in the repeat runs, with a control signal flat, not every such curve was filed as active; inconclusive = weak or mixed curves; the % refers to the signal ratio;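 note: HeLa cells with beta-lactamase reporter driven by heat shock elements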)
# In short: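 Beta-lactamase reporter read-out: FRET substrate fluorescence after 2.5 h at RT, following 5 h compound treatment at 37 C of HeLa cells carrying HSE-driven bla reporter; quantitative HTS format.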
# [17] = biological target: Estrogen receptor (Homo sapiens) (UniProt P03372); experiment: qHTS assay to identify small molecule agonists of the estrogen receptor alpha (ER-alpha) signaling pathway (AID 743075; calls by dose curve;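 note: HEK293 GripTite cells with ER-alpha and UAS-driven beta-lactamase reporter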; note: potency is the fitted concentration of half-maximal effect)
# [18] = biological target: Estrogen receptor (Homo sapiens) (UniProt P03372); experiment: qHTS assay to identify small molecule agonists of the estrogen receptor alpha (ER-alpha) signaling pathway using the BG1 cell line (AID 743079); conditions: BG1Luc4E2 cells, ERE-luciferase agonist, 22 h; activation: at 70.3 µM (top of the series); note: nearly all actives have a fitted effect of over 20% in size
# [19] = qHTS assay to identify small molecule antagonists of the estrogen receptor alpha (ER-alpha) signaling pathway using the BG1 cell line (AID 743080; calls by dose curve;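 note: BG1 cells stimulated with 17beta-estradiol alongside compound; potency is the fitted concentration of half-maximal effect; nearly all actives have a fitted effect of over 25% in size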); conditions: BG1Luc4E2 ERE-luciferase antagonist mode, luminescence; activity change, negative = inhibition: at 70.3 µM (top of the series)
# In short: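 BG1-Luc-4E2 cells (endogenous full-length ER-alpha, 4xERE luciferase) hormone-starved 5 days in charcoal-stripped FBS, plated 4,000/well for 24 h, then compound plus 17beta-estradiol for 21.5 h at 37 C; ONE-Glo luminescence read.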
# [20] = biological target: Estrogen receptor (Homo sapiens) (UniProt P03372); experiment: qHTS assay to identify small molecule antagonists of the estrogen receptor alpha (ER-alpha) signaling pathway (AID 743069; active = well fitted curve in the direction sought with a large enough effect in the signal ratio in the repeat runs, not every such curve was filed as active; inconclusive = weak or mixed curves, or effect the other way; inactive = no such curve, though single readings can be large or run the other way; the % refers to the signal ratio; note: potency is the fitted concentration of half-maximal effect)
# In short: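 Beta-lactamase FRET fluorescence is read after 2 hr at room temperature with LiveBLAzer B/G substrate. Before that, ER-alpha-bla HEK293 cells sit 4 hr after plating, then receive compound plus 17beta-estradiol and incubate 18 hr at 37C.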
# Aromatase (Homo sapiens), sequence (P11511 whole entry, looked up): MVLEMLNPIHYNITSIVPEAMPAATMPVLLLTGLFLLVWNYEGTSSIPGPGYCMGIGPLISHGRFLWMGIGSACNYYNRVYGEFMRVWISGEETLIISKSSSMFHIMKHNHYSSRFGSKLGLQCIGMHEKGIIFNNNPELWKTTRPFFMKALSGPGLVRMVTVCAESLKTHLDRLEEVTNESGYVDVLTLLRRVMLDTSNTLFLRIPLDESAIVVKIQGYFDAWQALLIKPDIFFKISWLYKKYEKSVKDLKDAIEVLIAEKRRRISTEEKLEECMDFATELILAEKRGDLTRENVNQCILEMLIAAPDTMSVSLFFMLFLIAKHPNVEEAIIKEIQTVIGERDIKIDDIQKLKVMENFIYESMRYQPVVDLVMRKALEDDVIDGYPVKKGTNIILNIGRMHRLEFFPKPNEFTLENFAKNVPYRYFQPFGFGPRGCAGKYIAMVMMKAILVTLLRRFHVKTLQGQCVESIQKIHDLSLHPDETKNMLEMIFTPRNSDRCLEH
# Estrogen receptor (Homo sapiens), sequence (P03372 whole entry, looked up): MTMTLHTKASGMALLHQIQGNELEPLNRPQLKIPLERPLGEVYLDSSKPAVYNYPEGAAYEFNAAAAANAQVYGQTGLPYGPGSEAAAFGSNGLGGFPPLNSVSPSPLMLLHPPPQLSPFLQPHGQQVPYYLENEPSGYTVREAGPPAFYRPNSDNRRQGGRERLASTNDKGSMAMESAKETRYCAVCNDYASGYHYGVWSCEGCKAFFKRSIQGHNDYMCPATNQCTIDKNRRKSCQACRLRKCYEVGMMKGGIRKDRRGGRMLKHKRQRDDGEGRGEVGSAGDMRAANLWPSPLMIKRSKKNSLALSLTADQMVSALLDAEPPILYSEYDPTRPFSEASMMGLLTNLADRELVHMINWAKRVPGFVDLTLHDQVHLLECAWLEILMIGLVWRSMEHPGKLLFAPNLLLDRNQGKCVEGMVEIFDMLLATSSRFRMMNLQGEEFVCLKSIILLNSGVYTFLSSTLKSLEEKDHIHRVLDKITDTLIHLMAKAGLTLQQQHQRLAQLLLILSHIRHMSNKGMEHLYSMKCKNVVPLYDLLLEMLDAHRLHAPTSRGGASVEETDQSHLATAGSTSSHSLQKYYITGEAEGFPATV
# Peroxisome proliferator-activated receptor gamma (Homo sapiens), sequence (P37231 whole entry, looked up): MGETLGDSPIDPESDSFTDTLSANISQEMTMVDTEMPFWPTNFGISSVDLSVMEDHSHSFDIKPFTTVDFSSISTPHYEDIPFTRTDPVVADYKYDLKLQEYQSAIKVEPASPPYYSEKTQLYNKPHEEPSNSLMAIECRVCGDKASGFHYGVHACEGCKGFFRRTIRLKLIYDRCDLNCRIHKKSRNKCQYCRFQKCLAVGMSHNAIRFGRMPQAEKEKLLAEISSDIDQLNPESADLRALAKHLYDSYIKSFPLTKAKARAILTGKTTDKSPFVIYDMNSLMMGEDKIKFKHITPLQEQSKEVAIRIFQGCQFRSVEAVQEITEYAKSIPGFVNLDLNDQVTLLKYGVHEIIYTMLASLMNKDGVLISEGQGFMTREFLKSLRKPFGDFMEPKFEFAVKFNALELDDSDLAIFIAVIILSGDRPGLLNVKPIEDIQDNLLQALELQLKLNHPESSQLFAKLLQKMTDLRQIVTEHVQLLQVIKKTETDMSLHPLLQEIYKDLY
# Aryl hydrocarbon receptor (Homo sapiens), sequence (P35869 whole entry, looked up): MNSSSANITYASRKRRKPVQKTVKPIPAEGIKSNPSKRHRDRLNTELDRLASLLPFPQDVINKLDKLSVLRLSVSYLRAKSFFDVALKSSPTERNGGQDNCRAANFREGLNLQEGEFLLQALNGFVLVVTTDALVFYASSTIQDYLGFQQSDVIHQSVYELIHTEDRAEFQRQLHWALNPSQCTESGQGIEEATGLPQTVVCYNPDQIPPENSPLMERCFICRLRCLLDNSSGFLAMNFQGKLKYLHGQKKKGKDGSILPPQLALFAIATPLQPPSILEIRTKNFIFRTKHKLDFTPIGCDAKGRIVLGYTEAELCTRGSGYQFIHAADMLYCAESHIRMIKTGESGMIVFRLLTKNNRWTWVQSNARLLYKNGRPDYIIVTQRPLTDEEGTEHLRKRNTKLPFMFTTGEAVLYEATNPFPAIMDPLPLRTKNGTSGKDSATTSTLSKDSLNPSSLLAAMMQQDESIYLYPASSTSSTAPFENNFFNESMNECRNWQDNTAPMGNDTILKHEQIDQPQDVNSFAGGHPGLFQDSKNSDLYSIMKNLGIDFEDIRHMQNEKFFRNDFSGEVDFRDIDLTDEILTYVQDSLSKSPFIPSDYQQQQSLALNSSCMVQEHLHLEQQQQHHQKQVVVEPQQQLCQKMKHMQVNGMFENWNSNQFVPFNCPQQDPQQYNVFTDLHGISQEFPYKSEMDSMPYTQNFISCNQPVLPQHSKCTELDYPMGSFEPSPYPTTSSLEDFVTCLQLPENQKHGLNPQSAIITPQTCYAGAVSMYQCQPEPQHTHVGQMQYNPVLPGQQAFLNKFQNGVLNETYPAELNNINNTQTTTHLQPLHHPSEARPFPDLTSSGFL
Structure (SMILES),Potency [1],Potency [2],Potency [3],Potency [4],Potency [5],Potency [6],Potency [7],Potency [8],Potency [9],Potency [10],Potency [11],Potency [12],Potency [13],Potency [14],Potency [15],Potency [16],Potency [17],Potency [18],Potency [19],Potency [20]
CC(=O)Nc1ccc(O)cc1,inactive,inactive,inactive,inactive,inactive,inactive,inactive,inactive,inactive,inactive,–,–,–,–,–,–,–,–,–,–
CC1(C)C(=O)N(Br)C(=O)N1Br,inactive,inactive,inactive,inactive,inactive,inactive,inactive,inactive,–,inactive,inactive,inactive,inactive,inactive,inactive,inactive,–,–,–,–
COC(=O)NCCC[Si](OC)(OC)OC,inactive,inactive,inactive,inactive,inactive,inactive,inactive,inactive,inactive,inactive,–,–,–,inactive,inactive,–,–,–,–,–
CC(C)(c1cc(Br)c(O)c(Br)c1)c1cc(Br)c(O)c(Br)c1,27.2 µM (active),27.2 µM (active) and 48.4 µM (active) and 51.6 µM (active),inactive,–,inactive,–,–,–,inactive,54.8 µM (active) and 43.5 µM (active) and 46.3 µM (active),–,–,23 µM (active),60.9 µM (active) and 57.9 µM (active),–,–,–,–,–,–
C=CC(=O)OCC(O)COc1ccccc1 (stereo unspecified),54.5 µM (active),48.6 µM (active),inactive,inactive,inactive,68.6 µM (active),61.1 µM (active),inactive,inactive,–,–,–,–,–,–,–,inactive,inactive,–,–
Cc1cc(Nc2ccc(O)cc2)ccc1N,12.1 µM (active),7.66 µM (active),inactive,inactive,54.2 µM (active),27.2 µM (active),24.2 µM (active),–,–,12.2 µM (active),–,–,–,–,inactive,–,–,–,–,–
SCCCCCCCCS,inactive,inactive,inactive,inactive,inactive,inactive,inactive,inactive,inactive,inactive,–,–,–,43.3 µM (active),–,–,–,–,–,–
O=C(O)CCn1c2c(c3ccccc31)C[C@H](NS(=O)(=O)c1ccc(F)cc1)CC2,inactive,inactive,inactive,inactive,–,inactive,inactive,inactive,inactive,inactive,–,–,–,–,–,–,–,–,–,–
CCCCCCCCCCCCN(CCO)CCO,17.2 µM (active),15.3 µM (active),inactive,48.8 µM (active),–,30.5 µM (active),48.4 µM (active),inactive,–,54.7 µM (active),–,–,–,54.3 µM (active),54.7 µM (active),–,inactive,–,68.3 µM (active),–
CCNc1nc(NC(C)CC)nc(OC)n1 (stereo unspecified),inactive,inactive,inactive,inactive,inactive,inactive,inactive,–,inactive,inactive,–,inactive,–,inactive,–,–,–,–,–,–
c1cc(OCC2CO2)cc(OCC2CO2)c1 (stereo unspecified),19.2 µM (active),7.63 µM (active),inactive,–,inactive,–,48.2 µM (active),–,–,inactive,–,–,30.4 µM (active),inactive,inactive,–,inactive,–,–,–
C=C1C(C)(C)[C@@]2(Cl)C(Cl)[C@]1(Cl)C(Cl)(Cl)C2(Cl)Cl (stereo partly specified),26.8 µM (active),23.9 µM (active),inactive,–,inactive,60 µM (active),–,inactive,inactive,–,inactive,–,7.56 µM (active),–,–,–,–,–,–,–
O=C(Nc1ccc(Cl)c(Cl)c1)c1cc(Cl)cc(Cl)c1O,4.86 µM (active),2.17 µM (active),inactive,2.45 µM (active),inactive,6.11 µM (active),–,0.109 µM (active),inactive,0.49 µM (active),–,–,–,24.3 µM (active),–,–,0.436 µM [inconclusive] (active),–,4.86 µM (active),–
C/C=C/C(=O)Oc1c(CCCCCC(C)C)cc([N+](=O)[O-])cc1[N+](=O)[O-],12.2 µM (active),3.86 µM (active),inactive,–,–,15.4 µM (active),21.7 µM (active),–,–,6.16 µM (active),–,–,–,8.63 µM (active),24.5 µM (active),–,–,–,–,4.9 µM [inconclusive] (active)
CCN(CC)CCNc1ccc(CO)c2sc3ccccc3c(=O)c12,4.73 µM (active),1.06 µM (active),–,inactive,13.3 µM (active),inactive,inactive,0.531 µM (active),6.68 µM (active),–,–,–,–,6.68 µM (active),inactive,inactive,inactive,–,–,30.1 µM [inconclusive] (active)
